In the supplement of paper PMC10849652:
About 7,900 targets were measured; listed, in parts, are those with a hit and a random draw of the rest. About 0.6% of all pairs of compound and target were hits.

Each target was assayed with COC(=O)N[C@@H](C)CNc1nccc(-c2cn(C(C)C)nc2-c2cc(Cl)cc(NS(C)(=O)=O)c2F)n1 [encorafenib] (assay: log2 fold change, soluble protein after heating vs DMSO (PISA); higher = thermal stabilisation; K562 cells, 10 uM, 30 min; active = over 0.2 and 3.5 SD of the protein, either way, in both replicates (recomputed)).
In short: (§1)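 K562 cells at 2×10^6 cells/mL were treated with 10 μM compound for 30 min. Aliquots were heated for 3 min across 48°C-58°C, pooled, and extracted in PBS with 0.5% NP-40 at 4°C; soluble protein was the supernatant after 21,000xg for 90 min. Soluble protein was quantified by TMTpro 16plex LC-MS/MS with channel sums equalised, and reported as log2 fold change in thermal stability against DMSO controls, with values from duplicates.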

Chain of UniProt Q12968 (Q12968 whole entry, looked up): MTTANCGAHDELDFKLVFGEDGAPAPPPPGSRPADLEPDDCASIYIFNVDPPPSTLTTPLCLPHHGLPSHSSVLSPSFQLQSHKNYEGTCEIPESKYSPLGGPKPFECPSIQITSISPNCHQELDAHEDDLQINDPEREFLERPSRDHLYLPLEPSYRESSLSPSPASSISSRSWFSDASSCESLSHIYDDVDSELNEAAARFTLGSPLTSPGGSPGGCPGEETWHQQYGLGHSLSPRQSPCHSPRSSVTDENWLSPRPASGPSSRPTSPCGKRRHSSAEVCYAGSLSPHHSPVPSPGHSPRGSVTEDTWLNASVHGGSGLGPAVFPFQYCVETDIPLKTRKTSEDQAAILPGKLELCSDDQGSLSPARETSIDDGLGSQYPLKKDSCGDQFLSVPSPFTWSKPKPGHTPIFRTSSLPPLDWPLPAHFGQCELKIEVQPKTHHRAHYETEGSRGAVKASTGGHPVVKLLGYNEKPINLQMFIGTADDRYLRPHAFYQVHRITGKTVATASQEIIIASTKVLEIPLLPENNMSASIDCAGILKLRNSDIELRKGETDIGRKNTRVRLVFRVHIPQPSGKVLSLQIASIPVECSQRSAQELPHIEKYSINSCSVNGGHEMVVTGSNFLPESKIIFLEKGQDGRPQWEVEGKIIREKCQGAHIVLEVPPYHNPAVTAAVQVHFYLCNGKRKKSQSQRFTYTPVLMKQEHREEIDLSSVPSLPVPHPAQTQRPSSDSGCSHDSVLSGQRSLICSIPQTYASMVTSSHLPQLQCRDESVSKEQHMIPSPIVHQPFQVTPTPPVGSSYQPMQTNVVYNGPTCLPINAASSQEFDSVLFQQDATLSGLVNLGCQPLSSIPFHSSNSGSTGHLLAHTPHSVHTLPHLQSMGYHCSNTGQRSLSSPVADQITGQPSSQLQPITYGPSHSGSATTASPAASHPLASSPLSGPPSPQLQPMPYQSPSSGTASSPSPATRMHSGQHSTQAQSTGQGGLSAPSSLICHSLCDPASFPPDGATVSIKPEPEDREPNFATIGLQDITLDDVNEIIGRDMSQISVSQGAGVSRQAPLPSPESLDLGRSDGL
Chain of UniProt Q9Y2X3 (Q9Y2X3 whole entry, looked up): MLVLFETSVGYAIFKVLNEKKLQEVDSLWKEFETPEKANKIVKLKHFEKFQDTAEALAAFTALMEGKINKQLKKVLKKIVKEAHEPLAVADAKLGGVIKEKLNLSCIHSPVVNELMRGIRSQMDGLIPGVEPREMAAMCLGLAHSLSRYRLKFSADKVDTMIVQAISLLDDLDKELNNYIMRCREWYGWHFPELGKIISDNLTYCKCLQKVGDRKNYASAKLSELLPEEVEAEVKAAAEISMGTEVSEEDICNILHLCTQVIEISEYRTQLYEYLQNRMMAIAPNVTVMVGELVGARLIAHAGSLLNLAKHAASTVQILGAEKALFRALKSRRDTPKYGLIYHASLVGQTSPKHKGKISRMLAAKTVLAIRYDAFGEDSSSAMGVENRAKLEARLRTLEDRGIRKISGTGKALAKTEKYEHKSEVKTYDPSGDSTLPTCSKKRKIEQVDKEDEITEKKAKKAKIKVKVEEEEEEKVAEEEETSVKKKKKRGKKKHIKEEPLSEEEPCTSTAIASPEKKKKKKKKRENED
Chain of UniProt Q13423 (Q13423 whole entry, looked up): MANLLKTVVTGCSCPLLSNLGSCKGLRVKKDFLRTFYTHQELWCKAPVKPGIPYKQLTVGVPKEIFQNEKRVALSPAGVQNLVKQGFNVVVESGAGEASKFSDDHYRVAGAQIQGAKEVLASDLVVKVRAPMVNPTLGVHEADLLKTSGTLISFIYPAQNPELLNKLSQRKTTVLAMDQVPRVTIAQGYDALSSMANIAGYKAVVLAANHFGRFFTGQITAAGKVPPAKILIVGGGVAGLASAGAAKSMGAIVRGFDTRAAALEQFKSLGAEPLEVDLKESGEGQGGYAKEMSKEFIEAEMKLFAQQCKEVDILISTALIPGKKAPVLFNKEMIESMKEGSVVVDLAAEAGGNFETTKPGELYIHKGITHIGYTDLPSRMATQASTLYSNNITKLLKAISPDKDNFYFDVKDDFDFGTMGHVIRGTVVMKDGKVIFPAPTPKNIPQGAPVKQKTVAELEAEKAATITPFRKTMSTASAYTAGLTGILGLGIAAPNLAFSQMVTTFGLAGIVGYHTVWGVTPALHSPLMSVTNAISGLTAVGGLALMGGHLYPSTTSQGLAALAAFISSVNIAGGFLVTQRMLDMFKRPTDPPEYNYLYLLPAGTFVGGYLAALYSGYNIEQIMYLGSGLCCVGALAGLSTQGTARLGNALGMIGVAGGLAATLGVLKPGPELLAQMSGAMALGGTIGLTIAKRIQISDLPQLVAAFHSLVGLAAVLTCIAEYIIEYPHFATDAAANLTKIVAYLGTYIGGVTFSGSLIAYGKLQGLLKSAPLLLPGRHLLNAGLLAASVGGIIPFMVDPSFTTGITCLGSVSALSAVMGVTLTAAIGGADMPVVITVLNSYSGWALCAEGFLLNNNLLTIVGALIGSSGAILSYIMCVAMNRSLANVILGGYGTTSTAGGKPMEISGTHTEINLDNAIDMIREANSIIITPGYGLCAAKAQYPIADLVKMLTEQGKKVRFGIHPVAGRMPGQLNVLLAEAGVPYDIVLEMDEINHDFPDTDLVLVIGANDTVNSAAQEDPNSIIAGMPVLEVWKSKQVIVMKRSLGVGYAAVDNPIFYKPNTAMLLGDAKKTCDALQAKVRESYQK
Chain of UniProt Q8WX92 (Q8WX92 whole entry, looked up): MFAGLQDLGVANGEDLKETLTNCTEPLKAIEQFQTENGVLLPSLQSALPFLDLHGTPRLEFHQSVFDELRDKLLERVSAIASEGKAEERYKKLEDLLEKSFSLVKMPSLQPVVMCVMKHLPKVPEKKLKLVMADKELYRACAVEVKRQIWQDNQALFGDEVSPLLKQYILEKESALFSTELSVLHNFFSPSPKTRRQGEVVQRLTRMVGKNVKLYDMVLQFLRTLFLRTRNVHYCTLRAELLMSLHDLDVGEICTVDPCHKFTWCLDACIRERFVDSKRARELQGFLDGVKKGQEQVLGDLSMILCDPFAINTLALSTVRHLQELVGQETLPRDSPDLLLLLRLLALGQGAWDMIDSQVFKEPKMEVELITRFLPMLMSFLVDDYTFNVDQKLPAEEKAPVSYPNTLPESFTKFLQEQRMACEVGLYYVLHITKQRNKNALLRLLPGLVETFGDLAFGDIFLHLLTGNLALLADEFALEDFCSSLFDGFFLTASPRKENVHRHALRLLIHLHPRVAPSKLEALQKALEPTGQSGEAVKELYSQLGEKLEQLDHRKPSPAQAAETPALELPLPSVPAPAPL
Chain of UniProt P49116 (P49116 whole entry, looked up): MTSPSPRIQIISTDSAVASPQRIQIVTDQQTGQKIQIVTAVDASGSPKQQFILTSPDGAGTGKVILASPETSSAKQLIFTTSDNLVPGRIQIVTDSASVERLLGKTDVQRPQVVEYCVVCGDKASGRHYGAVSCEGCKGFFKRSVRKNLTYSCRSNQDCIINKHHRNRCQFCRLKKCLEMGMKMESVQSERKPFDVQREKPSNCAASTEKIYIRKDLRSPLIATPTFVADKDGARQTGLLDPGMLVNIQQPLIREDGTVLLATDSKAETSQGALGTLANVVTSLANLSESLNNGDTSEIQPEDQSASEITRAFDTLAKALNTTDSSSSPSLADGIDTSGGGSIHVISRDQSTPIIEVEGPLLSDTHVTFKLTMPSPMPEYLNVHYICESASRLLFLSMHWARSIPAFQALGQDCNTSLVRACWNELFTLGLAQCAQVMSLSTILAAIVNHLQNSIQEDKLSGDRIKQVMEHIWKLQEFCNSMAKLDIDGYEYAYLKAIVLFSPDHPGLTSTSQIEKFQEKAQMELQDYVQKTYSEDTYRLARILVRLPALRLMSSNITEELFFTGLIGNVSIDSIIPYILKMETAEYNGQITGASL
Chain of UniProt Q96PU5 (Q96PU5 whole entry, looked up): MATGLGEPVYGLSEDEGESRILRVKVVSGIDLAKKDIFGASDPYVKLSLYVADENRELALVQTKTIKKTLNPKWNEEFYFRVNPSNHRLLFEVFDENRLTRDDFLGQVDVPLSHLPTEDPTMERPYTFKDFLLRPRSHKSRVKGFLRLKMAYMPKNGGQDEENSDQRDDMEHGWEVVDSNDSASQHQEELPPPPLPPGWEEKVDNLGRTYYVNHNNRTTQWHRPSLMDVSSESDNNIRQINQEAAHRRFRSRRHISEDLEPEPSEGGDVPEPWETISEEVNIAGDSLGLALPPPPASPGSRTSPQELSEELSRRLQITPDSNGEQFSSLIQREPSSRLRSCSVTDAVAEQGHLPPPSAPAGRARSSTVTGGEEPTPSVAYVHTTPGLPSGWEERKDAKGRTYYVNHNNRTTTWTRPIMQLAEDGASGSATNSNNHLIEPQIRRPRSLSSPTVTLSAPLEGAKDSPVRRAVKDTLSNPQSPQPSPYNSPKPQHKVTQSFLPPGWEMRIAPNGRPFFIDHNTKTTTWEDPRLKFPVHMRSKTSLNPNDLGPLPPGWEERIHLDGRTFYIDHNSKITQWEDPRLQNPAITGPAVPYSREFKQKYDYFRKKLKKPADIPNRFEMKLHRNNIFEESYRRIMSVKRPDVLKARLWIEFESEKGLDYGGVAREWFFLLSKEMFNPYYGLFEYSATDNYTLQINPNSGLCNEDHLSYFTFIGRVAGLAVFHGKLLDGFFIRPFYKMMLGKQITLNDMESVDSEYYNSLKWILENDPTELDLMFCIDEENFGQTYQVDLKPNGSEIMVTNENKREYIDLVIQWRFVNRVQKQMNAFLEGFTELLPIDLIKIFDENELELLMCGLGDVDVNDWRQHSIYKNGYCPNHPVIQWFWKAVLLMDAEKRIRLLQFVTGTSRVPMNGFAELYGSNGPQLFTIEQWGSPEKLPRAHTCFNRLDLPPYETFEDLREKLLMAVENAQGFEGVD
Chain of UniProt Q9NRP0 (Q9NRP0 whole entry, looked up): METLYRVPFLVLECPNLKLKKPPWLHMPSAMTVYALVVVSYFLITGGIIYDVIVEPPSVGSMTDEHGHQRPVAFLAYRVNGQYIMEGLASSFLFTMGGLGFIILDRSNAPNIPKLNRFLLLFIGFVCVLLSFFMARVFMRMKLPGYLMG

log2 fold change, inactive:
NELFB isoform 2 (UniProt Q8WX92) 0.079
MRPL50 (UniProt Q8N5N7) -0.01
MRPL46 (UniProt Q9H2W6) 0.045
NOP56 (UniProt O00567) 0.057
MTHFS (UniProt P49914) 0.007
MKNK1 (UniProt Q9BUB5) 0.018
NMNAT1 (UniProt Q9HAN9) 0.147
MT-ATP6 (UniProt P00846) 0.016
NFATC3 (UniProt Q12968) -0.166
NELFA (UniProt Q9H3P2) -0.039
OSTM1 (UniProt Q86WC4) 0.022
NDUFS8 (UniProt O00217) 0.059
MITD1 (UniProt Q8WV92) -0.018
NFX1 (UniProt Q12986) -0.01
NBN (UniProt O60934) 0.003
NDUFS7 (UniProt O75251) 0.024
NA, A0A096LPI6 -0.009
NSMCE2 (UniProt Q96MF7) -0.001
NIPSNAP2 (UniProt O75323) -0.028
MRPS10 (UniProt P82664) 0.014
NNT (UniProt Q13423) -0.001
NEU1 (UniProt Q99519) -0.012
NOL11 (UniProt Q9H8H0) -0.012
MRPS25 (UniProt P82663) -0.016
MRPS5 (UniProt P82675) 0.072
NMT2 (UniProt O60551) 0.02
NEDD4L (UniProt Q96PU5) 0.03
NR2C2 isoform 2 (UniProt P49116) 0.053
P4HA2 (UniProt O15460) -0.019
OSTC (UniProt Q9NRP0) 0.047
NFATC2 (UniProt Q13469) 0.101
PAFAH1B2 (UniProt P68402) -0.006
NA, A0A0B4J2A0 -0.003
OXSM (UniProt Q9NWU1) -0.007
NDUFA12 (UniProt Q9UI09) 0.05
NOP58 (UniProt Q9Y2X3) 0.106
MSTO1 (UniProt Q9BUK6) 0.04
MRPS27 isoform 2 (UniProt Q92552) 0.109
MYL12B (UniProt O14950) -0.012

What follows are targets tested with COC(=O)[C@H](CCSC)NC(=O)C1=C(C=C(C=C1)NC[C@H](CS)N)C2=CC=CC=C2 in the same assay as above.
In short: as §1

log2 fold change, inactive:
NELFB isoform 2 (UniProt Q8WX92) -0.057
MRPL50 (UniProt Q8N5N7) 0.061
MRPL46 (UniProt Q9H2W6) -0.026
NOP56 (UniProt O00567) 0.007
MTHFS (UniProt P49914) 0.014
MKNK1 (UniProt Q9BUB5) -0.053
NMNAT1 (UniProt Q9HAN9) 0.091
MT-ATP6 (UniProt P00846) 0.05
NFATC3 (UniProt Q12968) -0.051
NELFA (UniProt Q9H3P2) -0.213
OSTM1 (UniProt Q86WC4) 0.002
NDUFS8 (UniProt O00217) -0.026
MITD1 (UniProt Q8WV92) -0.043
NFX1 (UniProt Q12986) 0
NBN (UniProt O60934) -0.019
NDUFS7 (UniProt O75251) 0.002
NA, A0A096LPI6 0.019
NSMCE2 (UniProt Q96MF7) 0.025
NIPSNAP2 (UniProt O75323) 0.033
MRPS10 (UniProt P82664) -0.055
NNT (UniProt Q13423) -0.014
NEU1 (UniProt Q99519) -0.019
NOL11 (UniProt Q9H8H0) -0.009
MRPS25 (UniProt P82663) -0.017
MRPS5 (UniProt P82675) -0.068
NMT2 (UniProt O60551) 0.023
NEDD4L (UniProt Q96PU5) -0.023
NR2C2 isoform 2 (UniProt P49116) 0.028
P4HA2 (UniProt O15460) 0.001
OSTC (UniProt Q9NRP0) -0.046
NFATC2 (UniProt Q13469) 0.071
PAFAH1B2 (UniProt P68402) -0.026
NA, A0A0B4J2A0 -0.037
OXSM (UniProt Q9NWU1) -0.019
NDUFA12 (UniProt Q9UI09) -0.018
NOP58 (UniProt Q9Y2X3) -0.076
MSTO1 (UniProt Q9BUK6) 0.034
MRPS27 isoform 2 (UniProt Q92552) -0.045
MYL12B (UniProt O14950) -0.018
